Most compounds without a hit are left out; they make up all but 2.9% or so of the library.
Rango complex inh = Rango-importin beta binding inhibition; Q14974; Rango CFP/YFP FRET sensor + importin beta, 45 min; Potency, µM (highest dose often 92.2 µM), for the others: at the highest dose inhibition of complex formation; hit rate 0.031% among 340,000; AID 540263;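 further: potency means the concentration at half of the fitted maximal effect; 0% = DMSO wells and 100% = buffer wells lacking importin beta; nearly all actives have a fitted effect of over 15% in size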
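Inhibition scored from the CFP 486 nm/YFP 530 nm FRET ratio 45 min after adding 0.125 microM importin beta to 50 nM Rango biosensor preincubated 5 min with compound (room temperature, PBS with DTT, Tween-20, BSA). No-importin wells as positive control.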
PTAP TSG101 blk = blocks PTAP/TSG101 interaction to inhibit HIV-1 budding. 340,000 tested, under 10 active. AID 493005. Fluorescence polarization, FITC-PTAP peptide / Tsg101 binding. Q99816. Potency, µM (top dose mostly 115 µM), for the others: top-dose activity change, negative = inhibition, most hits filed as inhibitors; active means well fitted inhibition curve with a large enough effect in the main read-out, with a control signal flat, not every such curve was filed as active; inconclusive means small, poorly fitted or top-dose-only effect, or effect the other way, or a change in a side signal; inactive means no such curve, though single readings can be large or run the other way; further: potency means the concentration at half of the fitted maximal effect; % of control where 0% means no effect
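Fluorescence polarization binding of Tsg101 binding domain (10 uM final) to FITC-labeled PTAP peptide (50 nM final) in HEPES pH 7.5 buffer with NaCl, Tween 20, EDTA, TCEP. Compounds added before peptide; binding 20 min at RT.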
Mm-Cpn inhibitor = inhibitors of Methanococcus maripaludis chaperonin TRiC (MmCpn); purified Mm-Cpn ATPase, ADP Transcreener TR-FRET; Potency, µM (doses to about 76.9 µM), for inactives: top-dose activity, negative = inhibition, usual class: inhibitors; hit rate 0.031% among 330,000; AID 504842; active means well fitted inhibition curve with a large enough effect; inconclusive means small, poorly fitted or top-dose-only effect; further: potency means the concentration at half of the fitted maximal effect; on the % scale 0 is the no-effect control and ±100 the full control effect; nearly all actives have a fitted effect of over 80% in size
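Compound-treated chaperonin, 25 nM final, turns over 10 uM ATP at 37°C for 30 min following a 10 min preincubation; ADP generated competes with ADP-d2 for Eu-cryptate antibody, lowering FRET.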
DRD3 antagonist = D3 dopamine receptor (human) antagonism | max response, negative = inhibition, % | hit rate 2.5% among 360,000 | AID 652054 | P35462 | D3R cells, DiscoveRx beta-arrestin luminescence, antagonist mode; hits give low values; in the data active means max response below about -50%; inconclusive means no clear call, values can overlap the other calls; further: on the % scale 0 is the no-effect control and ±100 the full control effect
Target sequence (P35462 whole entry, looked up): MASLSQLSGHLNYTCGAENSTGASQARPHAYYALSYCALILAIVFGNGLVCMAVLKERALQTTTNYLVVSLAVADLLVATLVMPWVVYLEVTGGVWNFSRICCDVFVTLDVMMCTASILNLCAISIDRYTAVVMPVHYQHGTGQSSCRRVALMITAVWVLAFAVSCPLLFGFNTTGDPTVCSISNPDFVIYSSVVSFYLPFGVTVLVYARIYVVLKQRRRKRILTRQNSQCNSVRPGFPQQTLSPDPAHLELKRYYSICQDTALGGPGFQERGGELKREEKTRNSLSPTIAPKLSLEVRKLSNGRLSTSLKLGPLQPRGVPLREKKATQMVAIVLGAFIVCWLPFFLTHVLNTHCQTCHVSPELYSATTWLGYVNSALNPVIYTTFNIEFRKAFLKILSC
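Cells expressing the human receptor were seeded at 1500 cells/well, incubated overnight at 37 degrees C in 5% CO2, then exposed to library compounds with dopamine controls for 90 minutes at 37 degrees C before luminescent detection.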
Rango release inh = prevents RanGTP from dissociating the Rango-importin beta complex. O95149+P62826. Biochemical FRET Rango-importin beta, RanGTP-induced dissociation. hit rate 0.071% among 340,000. Potency, µM (top dose mostly 46.1 µM), without a hit: top-dose activity change, negative = inhibition; further: potency means the concentration at half of the fitted maximal effect; % of control where 0% means no effect; nearly all actives have a fitted effect of over 45% in size
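Compounds sat 5 min at room temperature with 0.1 uM Rango biosensor plus 0.25 uM importin beta, then FRET pre-read. RanGTP-RCC1 (0.6 uM Ran, 2mM GTP, 0.2 uM RCC1) added for 45 min, and the CFP/YFP post-read measured blocked complex dissociation.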
DRD3 agonist = agonists of human D3 dopamine receptor; P35462; D3R DiscoveRx beta-arrestin cells, luminescence, 90 min; max activation, %; hit rate 0.58% among 410,000; AID 652048; in the data active means max activation above about 30%; further: 0% is about no effect
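Agonist mode: compounds and dopamine controls were applied to plated cells for 90 min at 37 degrees C after an overnight attachment at 1500 cells/well. Luminescent read-out followed 30 - 60 minutes at room temperature with DiscoveRx detection reagent.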
Starred values were filed as active, the others as inactive; ? = inconclusive; · = no result shown; [ ] = another dose, or the depositor's remark. Unless noted, the call rests on the fitted dose curve.

SMILES	Rango complex inh	PTAP TSG101 blk	Mm-Cpn inhibitor	DRD3 antagonist	Rango release inh	DRD3 agonist
COc1ccc(CNC(=O)CS(=O)(=O)c2cccc3nsnc23)cc1	·	·	·	·	·	-11.7
O=C(NCc1ccc(F)cc1)c1cc(C2CCCCN2S(=O)(=O)Cc2ccccc2)on1 (stereo unspecified)	·	·	·	-99.1*	·	-16.0
O=C(NC(c1ccc(Cl)cc1)c1cnccn1)C1CCN(Cc2ccc(Oc3ccccc3)cc2)CC1 (stereo unspecified)	·	·	·	?	·	-12.5
c1ccc(Nc2nc(NCC3CCCO3)c3ccccc3n2)cc1 (stereo unspecified)	?	-4.1%	1.1%	10.2	-0.4%	-2.9
CC1CCN(CCc2nc3cc(NC(=O)COc4ccccc4)ccc3n2C)CC1	-0.2%	-2.6%	1.5%	-70.6*	0.0%	-15.0
COc1cccc(NC(=O)CN(C)C(=O)Cn2c(=O)oc3ccccc32)c1	2.9%	1.6%	-1.5%	-13.8	-15.9%	-16.1
Fc1ccc(-c2nnc(CN3CCN(c4ccccn4)CC3)o2)cc1	·	·	·	·	·	80.1*
O=C(c1cc2c(=O)[nH]c3ccccc3c2s1)N1CCN(c2ccc(F)cc2)CC1	·	·	·	·	·	1.0
CCCCOC(=O)c1ccc(NC(=S)NC(=O)c2c(Cl)cnn2CC)cc1	?	-3.6%	0.4%	-10.9	-6.8%	-1.2
CC(=O)c1c(N2CCN(c3ccccc3)CC2)nc(=S)n(-c2ccccc2)c1C	?	-6.1%	0.2%	-53.5*	-18.0%	-11.5
CN(C)S(=O)(=O)c1ccc(NC(=O)CN2CCN(c3ccccn3)CC2)cc1	4.7%	-0.5%	-0.7%	11.3	1.5%	66.1*
CCCCC1CCC(C(=O)N2CC(=O)Nc3ccc(C)cc3C2c2ccc(F)cc2)CC1 (stereo unspecified)	·	·	·	·	·	-0.8
COc1cc(/C=C/c2ccc3c(Br)cc(Br)c(O)c3n2)ccc1O	2.7%	-2.6%	3.7%	-90.9*	-0.8%	-27.3
CC(O)(c1ccc(F)c(F)c1)c1nc(/C=C/c2ccc(C(F)(F)F)cc2)cs1 (stereo unspecified)	·	·	·	?	·	-7.0
COc1ccc(C=NCC2COc3ccccc3O2)cc1OC (stereo unspecified)	-2.1%	-7.6%	1.9%[15.4 µM]	-51.0*	-7.5%	-27.4
CC(Sc1nc2cc([N+](=O)[O-])ccc2n1-c1cccc(C(F)(F)F)c1)C(=O)NC(N)=O (stereo unspecified)	-0.3%	0.7%	1.3%	0.0	32.7%	4.6
CCN(CC)CCOC(=O)C(c1ccccc1)C1CCCCC1 (stereo unspecified)	0.0%	-4.1%	-4.9%	-88.9*	13.3%	-83.6
COc1cc(OC)c(NC(=O)Nc2sc3nc4n(c(=O)c3c2C)CCC(C)CC4)cc1Cl (stereo unspecified)	·	·	·	·	·	-17.1
COCCN=c1scc(-c2ccco2)n1/N=C/c1ccc(O)c(O)c1O	?	1.2%	-1.3%	19.0	?	116.7*
Fc1ccccc1COc1ccc(Br)cc1CNCc1ccncc1	-0.6%	-9.5%	-6.0%	-68.4*	-4.0%	-12.2
OCCC1CN(C2CCN(c3ccccc3F)CC2)CCN1Cc1ccccc1 (stereo unspecified)	-0.1%	-2.9%	-2.7%	-103.3*	0.7%	-19.6
CC(C)c1ccccc1OCCCCCN1CCOCC1	2.9%	-2.5%	·	-53.7*	-21.1%	-15.3

Assay outcomes (PubChem)
